29 molecules from PubChem BioAssay can be followed below.

The structures appear in SMILES notation. Unmarked numbers belong to inactive results. Active and inactive are the calls of the source. Cut-off read from the data, not from the text of the source, unless noted: active = inhibition above about 42%; inactive = the rest.

A word on the inhibition: it is the drop in the measured response relative to a control, in per cent.

System in one test: not listed separately
Nature of the test: StAR promoter reporter inhibitors, counter-screen for LRH-1 inverse agonist project, cell-based, luminescence, high throughput (AID 651611; in the data active = inhibition above about 28%). Conditions: StAR promoter luciferase reporter counterscreen, at 3.6 µM, stronger effect = higher value. In general terms: A counterscreen serves to expose hits that act by an unwanted route or on another target.
With `COC1/C=C/C=C(\C)Cc2cc(O)c(Cl)c(c2)N(C)C(=O)CC(OC(=O)C(C)C)C2(C)OC2C(C)C2CC1(O)NC(=O)O2` (configuration not stated), the inhibition was 64.9% (active).

`CCOC(=O)[C@]12Cc3ccccc3[C@H]1N(C1CCCCC1)C(=O)c1cc(OC)ccc12`: the inhibition is 55.3% (active).

Consider `COc1ccccc1-n1c(/C=C/c2ccccn2)nc2ccccc2c1=O`, for which the inhibition was 16.9%.

Turning to `N#Cc1c(Br)n(C2OC(CO)C(O)C2O)c2ncnc(N)c12` (configuration not stated), the inhibition is 61.8% (active).

As to `Cc1ccc2c(C)c3ccc4ccccc4c3c[n+]2c1`, the inhibition is 28.1% (active).

Regarding `CC1=C(O)C(=O)C=C2C1=CC=C1C2(C)CCC2(C)C3CC(C)(C(=O)O)CCC3(C)CCC12C` (configuration not stated), the inhibition is 91.6% (active).

For the molecule `O=[N+]([O-])c1cc(F)c(N2CCCCCC2)cc1N1CCNCC1`, the inhibition was 14.3%.

Regarding `COC(=O)C12CCc3c(ccc4cc(OC)ccc34)C1=CC(=O)C2` (configuration not stated), the inhibition is 0.25%.

With `CCOC(=O)[C@]12Cc3cc(C)ccc3[C@H]1N(C1CCCCC1)C(=O)c1cc(OC)ccc12`, the inhibition was 63.5% (active).

For the molecule `COc1ccc2c(c1)/C(=C/c1cnc[nH]1)C(=O)N2`, the inhibition was 59.4% (active).

In the case of `Cc1ccc(-n2nc(C)cc2NC(=O)COc2cc(C)cc3oc(=O)c4c(c23)CCC4)cc1`, the inhibition was 19.1%.

With `Cc1cc(S(=O)(=O)NC(C)C)ccc1OCC(=O)N1CCN(Cc2ccc3c(c2)OCO3)CC1`, the inhibition was 16.6%.

In the case of `COc1cc2c(cc1OC)[C@@H]1C(=O)c3ccc4c(c3O[C@@H]1CO2)C[C@H](C(C)C)O4`, the inhibition was 34.2% (active).

As for `CC(C)(C)c1ccc(CSc2cnn(C(C)(C)C)c(=O)c2Cl)cc1`, the inhibition is 28.1% (active).

As to `CC1=CC2OC3CC4OC(=O)C=CC=CC(=O)OCCC(C)C(O)C(=O)OCC2(CC1)C4(C)C31CO1` (configuration not stated), the inhibition was 96.6% (active).

Take `Cn1cc(NC(=O)CCl)cn1`: the inhibition was 41% (active).

Turning to `CCN1CCN(c2cc(N3CCCC3)c([N+](=O)[O-])cc2F)CC1`, the inhibition is 1.38%.

Turning to `O=Cc1cn(Cc2cccc([N+](=O)[O-])c2)c2ccccc12`, the inhibition was 65.6% (active).

Take `CC1CCN(C(=O)CCl)CC1`: the inhibition was 21.1%.

In the case of `Cc1cc(OCC(=O)OC(C)C)c2c3c(c(=O)oc2c1)CCCC3`, the inhibition is 14.7%.

Regarding `CCOC(=O)[C@]12Cc3cc(Cl)ccc3[C@H]1N(C1CCCCC1)C(=O)c1cc(OC)ccc12`, the inhibition is 87.5% (active).

On to `CCN(CC)C1=NC(=[N+](CC)CC)c2ccccc21`, for which the inhibition is 33.7% (active).

For the molecule `CCOC(=O)[C@]12Cc3c(cc(OC)c(OC)c3OC)[C@H]1N(C1CCCCC1)C(=O)c1ccccc12`, the inhibition is 45.9% (active).

As to `CCOC(=O)[C@]12Cc3ccc(C)cc3[C@H]1N(C1CCCCC1)C(=O)c1cc(OC)ccc12`, the inhibition was 77.2% (active).

As for `COc1cc2c(cc1OC)C1C(=O)c3ccc4c(c3OC1CO2)CC(C(C)C)O4` (configuration not stated), the inhibition is 40.3% (active).

For `CC12CCC(O)CC1CCC1C2CCC2(C)C(C3=CC(=O)OC3)C(O)CC12O` (configuration not stated), the inhibition is 92.6% (active).

Take `N#Cc1ccc(Cn2cc(C=O)c3ccccc32)cc1`: the inhibition was 4.87%.

Turning to `C=C1[C@@H](C)[C@H]2[C@H](Cc3ccccc3)NC(=O)[C@]23OC(=O)/C=C/[C@H](O)CCC[C@@H](C)C/C=C/[C@H]3[C@@H]1O`, the inhibition is 52.7% (active).

Another test deals with Nuclear receptor subfamily 5 group A member 2 (Homo sapiens) (UniProt O00482). Description: NR5A2 activity suppression in reporter cells – cell-based, luminescence, confirmation (AID 651613).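 Note: HEK293T cells co-transfected with LRH-1 and StAR promoter luciferase reporter; 0% = vehicle wells and 100% = parental cells lacking receptor.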 Conditions: cell-based LRH-1 luciferase reporter, inverse agonism; at 3.6 µM; stronger effect = higher value.
Sequence of Nuclear receptor subfamily 5 group A member 2 (Homo sapiens) (O00482 whole entry, looked up): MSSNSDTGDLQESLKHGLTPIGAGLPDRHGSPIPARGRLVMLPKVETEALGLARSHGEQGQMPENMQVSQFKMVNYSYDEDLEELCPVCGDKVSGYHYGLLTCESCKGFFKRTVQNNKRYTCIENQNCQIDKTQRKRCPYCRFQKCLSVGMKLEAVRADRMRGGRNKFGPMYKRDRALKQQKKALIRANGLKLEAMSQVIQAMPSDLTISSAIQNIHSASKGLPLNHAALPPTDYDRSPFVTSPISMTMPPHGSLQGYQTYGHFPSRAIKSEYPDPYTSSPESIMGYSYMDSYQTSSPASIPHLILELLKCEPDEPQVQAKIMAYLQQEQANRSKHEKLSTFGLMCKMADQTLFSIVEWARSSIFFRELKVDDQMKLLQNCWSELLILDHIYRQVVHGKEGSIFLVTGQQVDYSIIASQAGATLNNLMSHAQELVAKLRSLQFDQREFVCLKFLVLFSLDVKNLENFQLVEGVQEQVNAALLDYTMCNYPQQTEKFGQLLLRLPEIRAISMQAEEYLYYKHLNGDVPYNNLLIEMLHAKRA
For `COC1/C=C/C=C(\C)Cc2cc(O)c(Cl)c(c2)N(C)C(=O)CC(OC(=O)C(C)C)C2(C)OC2C(C)C2CC1(O)NC(=O)O2` (configuration not stated), the inhibition was 60.1% (active).

Regarding `CCOC(=O)[C@]12Cc3ccccc3[C@H]1N(C1CCCCC1)C(=O)c1cc(OC)ccc12`, the inhibition is 98% (active).

With `COc1ccccc1-n1c(/C=C/c2ccccn2)nc2ccccc2c1=O`, the inhibition was 63.3% (active).

`N#Cc1c(Br)n(C2OC(CO)C(O)C2O)c2ncnc(N)c12` (configuration not stated): the inhibition was 77.3% (active).

As to `Cc1ccc2c(C)c3ccc4ccccc4c3c[n+]2c1`, the inhibition is 99.6% (active).

With `CC1=C(O)C(=O)C=C2C1=CC=C1C2(C)CCC2(C)C3CC(C)(C(=O)O)CCC3(C)CCC12C` (configuration not stated), the inhibition was 106% (active).

Turning to `O=[N+]([O-])c1cc(F)c(N2CCCCCC2)cc1N1CCNCC1`, the inhibition is 54.1% (active).

In the case of `COC(=O)C12CCc3c(ccc4cc(OC)ccc34)C1=CC(=O)C2` (configuration not stated), the inhibition is 12.9%.

For `CCOC(=O)[C@]12Cc3cc(C)ccc3[C@H]1N(C1CCCCC1)C(=O)c1cc(OC)ccc12`, the inhibition is 97.4% (active).

As for `COc1ccc2c(c1)/C(=C/c1cnc[nH]1)C(=O)N2`, the inhibition is 85.8% (active).

Regarding `Cc1ccc(-n2nc(C)cc2NC(=O)COc2cc(C)cc3oc(=O)c4c(c23)CCC4)cc1`, the inhibition was 60.3% (active).

Turning to `Cc1cc(S(=O)(=O)NC(C)C)ccc1OCC(=O)N1CCN(Cc2ccc3c(c2)OCO3)CC1`, the inhibition was 52.9% (active).

With `COc1cc2c(cc1OC)[C@@H]1C(=O)c3ccc4c(c3O[C@@H]1CO2)C[C@H](C(C)C)O4`, the inhibition was 68.7% (active).

For the molecule `CC(C)(C)c1ccc(CSc2cnn(C(C)(C)C)c(=O)c2Cl)cc1`, the inhibition is 99.2% (active).

Take `CC1=CC2OC3CC4OC(=O)C=CC=CC(=O)OCCC(C)C(O)C(=O)OCC2(CC1)C4(C)C31CO1` (configuration not stated): the inhibition was 109% (active).

As for `Cn1cc(NC(=O)CCl)cn1`, the inhibition is 61.9% (active).

For the molecule `CCN1CCN(c2cc(N3CCCC3)c([N+](=O)[O-])cc2F)CC1`, the inhibition was 51.2% (active).

Regarding `O=Cc1cn(Cc2cccc([N+](=O)[O-])c2)c2ccccc12`, the inhibition is 74.4% (active).

Turning to `CC1CCN(C(=O)CCl)CC1`, the inhibition was 58.2% (active).

In the case of `Cc1cc(OCC(=O)OC(C)C)c2c3c(c(=O)oc2c1)CCCC3`, the inhibition is 57.9% (active).

Take `CCOC(=O)[C@]12Cc3cc(Cl)ccc3[C@H]1N(C1CCCCC1)C(=O)c1cc(OC)ccc12`: the inhibition was 105% (active).

For `CCN(CC)C1=NC(=[N+](CC)CC)c2ccccc21`, the inhibition is 107% (active).

As to `CCOC(=O)[C@]12Cc3c(cc(OC)c(OC)c3OC)[C@H]1N(C1CCCCC1)C(=O)c1ccccc12`, the inhibition is 99.8% (active).

Take `CCOC(=O)[C@]12Cc3ccc(C)cc3[C@H]1N(C1CCCCC1)C(=O)c1cc(OC)ccc12`: the inhibition is 104% (active).

In the case of `COc1cc2c(cc1OC)C1C(=O)c3ccc4c(c3OC1CO2)CC(C(C)C)O4` (configuration not stated), the inhibition was 71.2% (active).

As to `CC12CCC(O)CC1CCC1C2CCC2(C)C(C3=CC(=O)OC3)C(O)CC12O` (configuration not stated), the inhibition was 94.1% (active).

Take `N#Cc1ccc(Cn2cc(C=O)c3ccccc32)cc1`: the inhibition is 39.1%.

`COc1cccc2c1C(=O)c1c(O)c3c(c(O)c1C2=O)CC(O)(C(C)=NO)CC3OC1CC(N)C(O)C(C)O1` (configuration not stated): the inhibition is 79.4% (active).

With `C=C1[C@@H](C)[C@H]2[C@H](Cc3ccccc3)NC(=O)[C@]23OC(=O)/C=C/[C@H](O)CCC[C@@H](C)C/C=C/[C@H]3[C@@H]1O`, the inhibition was 27.9%.
